PubChem BioAssay AID624330 (Southern Research Specialized Biocontainment Screening …, 2012)
Screen size: about 340,000 compounds; about 2,100 (0.62%) were called active.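 The calls were made as follows: active = first-screen hits whose inhibition reached a set limit at any dose in the follow-up dose series; inconclusive = inhibition above the set first-screen limit but never retested; inactive = the rest.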 The list is a sample of the results. Potency and affinity values are given separately.

The compounds below were run against Rac GTPase-activating protein 1 (Homo sapiens) (UniProt Q9H0H5) (assay: blockers of MgcRacGAP-driven Rac1 GTP hydrolysis – biochemical, ADP Hunter fluorescence, primary and confirmatory, confirmation (AID 624330;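 also: fluorescence reports GDP produced by GAP-driven GTP hydrolysis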)). Conditions: MgcRacGAP-stimulated Rac1 GTP hydrolysis, at 30 µM, active compounds read high, GST-tagged Rac1 F28L mutant substrate.
Sequence of Rac GTPase-activating protein 1 (Homo sapiens) (Q9H0H5 whole entry, looked up): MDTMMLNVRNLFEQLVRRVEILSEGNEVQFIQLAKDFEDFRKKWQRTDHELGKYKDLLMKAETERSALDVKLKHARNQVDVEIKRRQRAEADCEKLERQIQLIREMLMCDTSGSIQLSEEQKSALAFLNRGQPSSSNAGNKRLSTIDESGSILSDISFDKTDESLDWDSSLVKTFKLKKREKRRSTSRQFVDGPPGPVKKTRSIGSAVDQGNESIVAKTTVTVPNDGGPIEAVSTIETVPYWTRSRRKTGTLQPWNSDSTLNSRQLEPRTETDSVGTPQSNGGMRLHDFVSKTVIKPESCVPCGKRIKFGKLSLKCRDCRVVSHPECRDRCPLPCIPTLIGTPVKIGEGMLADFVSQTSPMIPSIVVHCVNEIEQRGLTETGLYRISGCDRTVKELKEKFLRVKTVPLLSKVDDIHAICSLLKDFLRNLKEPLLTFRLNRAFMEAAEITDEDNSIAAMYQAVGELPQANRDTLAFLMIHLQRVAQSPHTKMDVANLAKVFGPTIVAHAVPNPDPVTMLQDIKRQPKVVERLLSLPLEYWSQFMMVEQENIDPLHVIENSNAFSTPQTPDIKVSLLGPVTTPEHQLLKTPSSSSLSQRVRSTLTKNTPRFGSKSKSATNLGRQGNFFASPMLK

inhibition, inactive:
CCC1(c2ccccc2)NC(=O)N(CC(=O)N(CC(=O)Nc2ccccc2C(F)(F)F)Cc2ccco2)C1=O (stereo not drawn) 1.52%
COc1ccc(C)cc1NC(=O)c1cc(S(=O)(=O)N2CCOCC2)cn1C 10.3%
CCOC(=O)C1CCN(C(=O)COC(=O)c2oc3ccccc3c2C)CC1 7.79%
COc1cc(/C=N/NC(=O)c2cccc(C(=O)N/N=C/c3ccc(O)c(OC)c3)n2)ccc1O 9.56%
COc1ccc(/C=N/NC(=O)c2cccc(C(=O)N/N=C/c3ccc(OC)c(OC)c3)n2)cc1OC 5.53%
CCOC(=O)N/N=C/c1ccc(OC)c(O)c1 18.6%
COc1ccc(/C=N/NC(=O)c2ccc(=O)[nH]n2)cc1OC 8.66%
CC(C)NC(=O)c1cc2n(n1)C(C(F)(F)F)CC(c1ccco1)N2 (stereo not drawn) 5.2%
C=CCn1c(SCC(=O)NCCOC)nnc1-c1cc2c(s1)CCC(CC)C2 (stereo not drawn) 7.45%
O=C1c2cc([N+](=O)[O-])ccc2-c2ncccc21 -4.67%
Cn1c(=O)[nH]c(=O)c2c1nc(Sc1ccccc1)n2CCc1ccccc1 0.88%
CCC(C)(O)c1[nH]c2ccc(C(F)(F)F)cc2c1C (stereo not drawn) 5.14%
CN1C(=O)c2cccc(NCCCN3C(=O)c4ccccc4C3=O)c2C1=O 10.7%
CNc1cccc2c1C(=O)c1ccccc1C2=O 6.76%
CN1C(=O)c2cccc(NCCCCCCN3C(=O)c4ccccc4C3=O)c2C1=O 5.81%
O=C1c2ccccc2C(=O)c2c(NCc3cccnc3)cccc21 1.26%
O=C1c2ccccc2C(=O)c2c(Nc3ccc(CCO)cc3)ccc(O)c21 15.2%
OCCNCCO -1.48%
CC(C)Oc1ccc(C(=O)NC2=NCCS2)cc1 6.37%
Cc1cccc(NC(=O)CSc2nnnn2-c2cccnc2)c1 4.2%
Cc1cc(C)c(NC(=O)CN(C)C(=O)CCN2C(=O)C3CCCCC3C2=O)c(C)c1 (stereo not drawn) 11.4%
Cn1c(SCC(=O)NCC2CCCO2)nnc1-c1cccc(NC(=O)c2ccccc2F)c1 (stereo not drawn) 2.1%
COCCCNC(=O)COc1ccc(S(=O)(=O)Nc2ccccc2)cc1 5.23%
NC(=O)CC12CC3CC(C1)CC(CC(N)=O)(C3)C2 -1.41%
NCC12CC3CC(CC(O)(C3)C1)C2 9.89%
COCC(C)NCc1cccc2ccccc12 (stereo not drawn) 26.8%
COCC(C)NCc1ccc(C)cc1C (stereo not drawn) 16.8%
CCOc1ccccc1N1CC(C(=O)Nc2cc(Cl)ccc2C)CC1=O (stereo not drawn) -1.6%
Cc1ccc(Cl)cc1N1CCN(C(=O)CN(C2CCCCC2)S(C)(=O)=O)CC1 1.2%
O=C(Nc1ccccc1Cl)C1CCN(S(=O)(=O)c2cccc3nonc23)CC1 -1.65%
CCN(CC)c1ccc(CNc2ccc3c(c2)ncn3C(C)(C)C)cc1 6.25%
CCOc1cc(/C=N\Nc2nc(-c3ccc(C)cc3)c(NC(C)=O)s2)ccc1O 8.08%
CCOc1cc(/C=N/Nc2cc(C)nc(-n3nc(C)cc3C)n2)ccc1O 11.4%
CCOc1ccc(/C=N/Nc2nc(=O)[nH]nc2C)cc1OC 7.43%
CCOc1cc(/C=N/Nc2nncc(-c3ccccc3)n2)ccc1O 13.6%
C[C@H](CO)N1C[C@H](C)[C@@H](CN(C)C(=O)Nc2ccc(C(F)(F)F)cc2)Oc2ccc(NS(=O)(=O)c3cccs3)cc2C1=O 6.16%
CC(C)NC(=O)CCCc1cn(C)c2ccccc12 3.62%
COCCNC(=O)c1onc(CSc2ccccc2)c1C(=O)O 7.12%
COc1ccc(/C=C/C(=O)OCC(=O)NCc2ccccc2)cc1OC -1.57%
COc1cc(/C=C/C(=O)OCC(=O)N(C)Cc2ccccc2)cc(OC)c1OC 5.49%
COc1cc(/C=C/C(=O)O)ccc1O 22.1%
CC(C)CN(C(=O)COC(=O)/C=C/c1ccc(Cl)c(Cl)c1)c1c(N)n(Cc2ccccc2)c(=O)[nH]c1=O 10.7%
COc1cc(/C=C/C(=O)OCC(=O)NCc2ccccc2OC)ccc1O -4.08%
CCN(C(=O)COC(=O)/C=C/c1ccc(OC)c(OC)c1)c1c(N)n(Cc2ccccc2)c(=O)[nH]c1=O 4.28%
COC(=O)c1ccc(CNC(=O)COC(=O)/C=C/c2ccc(OC)c(OC)c2)cc1 1.48%
COC(=O)c1ccc(CNC(=O)COC(=O)/C=C/c2cc(OC)c(OC)c(OC)c2)cc1 -11.7%
CCOC(=O)C(Cc1c(F)cccc1Cl)c1ccnc2nc(N)nn12 (stereo not drawn) 7.53%
CCC(CC)CN1C(Nc2ccccc2)=NC[C@@H]1CC(C)C 7.15%
Cn1c(SCC(=O)NNC(=O)c2ccc(Br)cc2)nnc1-c1cccnc1 6.67%
CC1CN(CC(=O)NN=C(c2ccccc2)c2ccccc2)CC(C)O1 (stereo not drawn) 8.46%
Cc1cccc2sc(NC(=O)CSc3nc4ccccc4o3)nc12 7.18%
CC(Sc1ncnc2ccccc12)C(=O)Nc1ccc2c(c1)OCO2 (stereo not drawn) 5.78%
COc1ccc(OC(C)C(=O)N2CCN(c3ccccn3)CC2)cc1 (stereo not drawn) -1.84%
CC1CCCN(C(=O)COC(=O)CNS(=O)(=O)c2ccc3ccccc3c2)C1 (stereo not drawn) 11.5%
COc1cc(/C=C/C(=O)OCC(=O)NCCCc2ccccc2)cc(OC)c1OC 2.15%
COc1ccc(/C=C/C(=O)OCC(=O)NCCCc2ccccc2)cc1OC 1.47%
O=C(NCCc1c[nH]c2ccccc12)C(=O)NCC(c1ccco1)N1CCN(c2ccc(F)cc2)CC1 (stereo not drawn) 5.54%
C[C@@H]1CN([C@@H](C)CO)C(=O)c2cc(-c3ccccc3F)cnc2O[C@H]1CN(C)Cc1cccc(F)c1 5.55%
COc1cccc2c(C)c(C(=O)O)[nH]c12 7.15%
COc1ccc(OC)c2c(C)cc(C)nc12 4.59%
COc1ccc(N(CC(=O)Nc2ccc(OC)c(OC)c2)S(=O)(=O)c2ccccc2)cc1Cl 12.2%
CCOC(=O)C1CCN(Cc2ccc(OC)c(OCc3ccccc3)c2)CC1 27.7%
CCOC(=O)C1CCN(Cc2ccc(OCc3ccccc3)c(OC)c2)CC1 15.7%
COc1ccc(C(=O)N2CCN(C(=O)Cc3ccccc3)CC2)cc1OC 3.19%
COc1cc(OC)cc(C(=O)N2CCN(C3CCN(Cc4ccccc4)CC3)CC2)c1 29%
CCc1ccc(CN2CCN(C(=O)c3cccc(OC)c3OC)CC2)cc1 23.3%
COc1ccccc1C(=O)N1CCN(C2CCN(Cc3ccccc3)CC2)CC1 19.4%
COc1cc(C(=O)N2CCN(CCCc3ccccc3)CC2)cc(OC)c1OC 15.2%
COc1ccc(C(=O)N2CCN(C3CCC(c4ccccc4)CC3)CC2)cc1OC (stereo not drawn) 23.6%
CCn1c(Cc2cccs2)nnc1SCC(=O)Nc1ccc(OC)c(OC)c1 7.07%
O=C(CCCn1c(=O)oc2ccccc21)N1CCc2ccccc2C1 8.41%
O=C(CSc1nccc(=O)[nH]1)Nc1cccc2ccccc12 8.22%
Cc1cc(C)cc(NS(=O)(=O)c2ccc3[nH]c(=O)ccc3c2)c1 6.34%
CCCCN(C(=O)c1cccc(-c2ccc(OC(C)=O)cc2)c1)c1c(N)n(CCC)c(=O)[nH]c1=O 8.17%
CCc1c(C)c2ccc(O)c(CN(C)C)c2oc1=O 3.54%
CC(C)c1cc(C(F)(F)F)n2nc(C(=O)Nc3ccc(-n4cnnn4)cc3)cc2n1 0.65%
CCc1cc(C(=O)N2CCCC(CNC(=O)c3ccc(-c4ccccc4)cc3)C2)no1 (stereo not drawn) 1.46%
O=C(COC(=O)c1ccc(O)cc1O)Nc1cccc2ccccc12 4.44%
CC12CCC(=O)C=C1C(F)CC1C2C(O)CC2(C)C1CCC2(O)C(=O)CO (stereo not drawn) -2.17%
Oc1ccccc1C1Nc2cccc3cccc(c23)N1 26.2%
COc1ccc(Br)cc1C1Nc2cccc3cccc(c23)N1 13.1%
COc1ccc(C2Nc3cccc4cccc(c34)N2)cc1 16%
COc1cc(C2Nc3cccc4cccc(c34)N2)cc(OC)c1O 12.2%
O=C(Oc1cccc2cccnc12)c1ccco1 12.4%
COCC(=O)N(Cc1cc2cc(C)ccc2[nH]c1=O)c1ccc(C)c(C)c1 16.2%
O=[N+]([O-])c1ccc(Cl)c(S(=O)(=O)/N=C(/c2ccccc2)N2CCOCC2)c1 2.34%
Cc1ccccc1C(=O)N1CCC(C(=O)NCc2ccc(Cl)cc2)CC1 8.11%
CC(OC(=O)CC1CCCCC1)C(=O)Nc1ccc(S(N)(=O)=O)cc1 (stereo not drawn) 1.14%
Cc1cc(C)c(C)c(S(=O)(=O)Nc2ccc(C(N)=O)cc2)c1C 13.9%
Cc1cc(C)c(C)c(S(=O)(=O)Nc2ccc(OCC(=O)O)cc2)c1C -3.75%
Cc1cc(C)c(S(=O)(=O)Nc2ccccc2)c(C)c1 -2.09%
CC(=O)c1ccc(NS(=O)(=O)c2c(C)cc(C)cc2C)cc1 2%
O=C(NC1CC1)c1ccc(CN(c2ccccc2)S(=O)(=O)c2ccccc2)cc1 5.44%
